From PubChem BioAssay come the findings set out here.

Molecules are shown by their SMILES. Activity calls are given as the source filed them. Unless noted, the rule behind the calls is not given here.

Assay [1] has as its system Wnt5a (protein binding on small-molecule microarray). Description: Wnt5a binders on small-molecule microarray, primary screen, biophysical, 635/667 nm fluorescence (AID 1142).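 Note: fluorescence read at 667 nm with signal to noise per printed feature.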 The conditions noted are these: 635 nm fluorescence, higher = more signal.
Assay [2] can be described thus: cell viability in Huh7 cells, primary screen, cytotoxicity control for HCV replication inhibitor project, CellTiter-Glo luminescence, basal, 48 h (AID 1143).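 Note: Huh7 hepatoma cells carrying a hepatitis C replication reporter with no stimulus; test concentration not given here.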 To be noted: Huh7 HCV replicon, higher = more signal, called active from +8 up or from −8 down. Background: Cellular ATP, detected with luciferase, serves as a proxy for viable cell number.
Assay [3] in a line: P. aeruginosa biofilm formation inhibitors, primary screen, PAO1 strain, BacTiter-Glo luminescence, LB-PBS (AID 1144). To be noted: 12 h, higher = more signal.
Assay [4] can be described thus: CREB reporter modulators without forskolin, primary screen, cell-based, PC12, CRE-LacZ reporter, unstimulated (AID 1145). To be noted: no forskolin, luminescence, 4.5 h, higher = more signal, called active from +8 up or from −8 down.
Assay [5] can be described thus: CREB reporter modulators under forskolin, primary screen, cell-based, PC12, CRE-LacZ reporter, forskolin-stimulated (AID 1146).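 Note: PC12 cells with 6xCRE LacZ reporter stimulated by forskolin 10 µM; beta-galactosidase reporter signal reflecting CREB driven transcription.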 The conditions noted are these: luminescence, 4.5 h, higher = more signal, called active from +8 up or from −8 down.
Assay [6] concerns the target Streptavidin (Streptomyces avidinii) (UniProt P22629). Kind of assay: streptavidin binders on small-molecule microarray, primary screen, artefact control for SMM compound annotation, biophysical, 635/667 nm fluorescence (AID 1147).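 Note: signal reflects streptavidin binding to arrayed compounds as a control protein.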 The conditions noted are these: streptavidin binding, higher = more signal.
A short description of assay [7]: small-molecule binders of probe aInhba, primary screen, biochemical, small-molecule microarray, 635/667 nm fluorescence (AID 1148).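 Note: score merges 667nm spot fluorescence with signal-to-noise for antibody binding to printed compounds.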 To be noted: higher = more signal.
In assay [8] the target is Torsin-1A (Homo sapiens) (UniProt O14656). Kind of assay: torsin A binders from cell lysate, primary screen, small-molecule microarray, wild-type, 635/667 nm (AID 1149). To be noted: COS7 hTOR1A-WT lysate, 635 nm fluorescence, higher = more signal.
Chain of Torsin-1A (Homo sapiens) (O14656 whole entry, looked up): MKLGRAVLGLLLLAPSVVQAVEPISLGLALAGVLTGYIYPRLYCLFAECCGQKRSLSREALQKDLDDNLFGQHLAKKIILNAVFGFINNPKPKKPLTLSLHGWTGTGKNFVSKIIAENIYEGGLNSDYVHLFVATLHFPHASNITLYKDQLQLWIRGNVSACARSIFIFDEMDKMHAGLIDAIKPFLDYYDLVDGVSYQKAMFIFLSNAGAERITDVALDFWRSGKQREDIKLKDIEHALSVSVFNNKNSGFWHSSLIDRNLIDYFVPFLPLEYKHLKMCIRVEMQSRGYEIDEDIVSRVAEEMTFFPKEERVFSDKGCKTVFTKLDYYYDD
The target is the same in assay [9]. Kind of assay: small-molecule binders of mutant TOR1A in lysate, primary screen, cell lysate, small-molecule microarray, COS7 lysate, 635/667 nm fluorescence (AID 1150).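 Note: score pools 667 nm emission and signal to noise measuring lysate protein binding.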 The conditions noted are these: COS7 hTOR1A mutant lysate, 635 nm fluorescence, higher = more signal.
For assay [10], the system named is Sonic hedgehog protein (Shh). Description: small-molecule binders of Shh protein, primary screen, biochemical, small-molecule microarray, 635/667 nm fluorescence (AID 1151).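 Note: Shh protein binding to compounds spotted on small-molecule microarray slides; score combines spot fluorescence intensity with signal-to-noise across triplicate slides.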 To be noted: small-molecule microarray binding, 635 nm fluorescence; higher = more signal.

Chain of Streptavidin (Streptomyces avidinii) (P22629 whole entry, looked up): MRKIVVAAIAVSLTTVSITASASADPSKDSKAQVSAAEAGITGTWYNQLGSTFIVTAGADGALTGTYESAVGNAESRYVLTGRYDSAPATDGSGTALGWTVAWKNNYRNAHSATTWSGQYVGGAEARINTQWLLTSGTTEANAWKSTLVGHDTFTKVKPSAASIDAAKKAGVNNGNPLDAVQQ

For `O=C1C[C@]2(c3ccc([N+](=O)[O-])cc3)C(=O)N(C3CC3)c3cc(CO)ccc3[C@H]2N1C1CCCCC1`, the composite z-score in assay [1] is -0.0069; in [6], 0.358; in [7] it was -0.159; in assay [8], -0.145; in [9], -0.192; in assay [10], 0.147. Also, the z-score in assay [2] is 1.09 (inactive); in assay [3], -0.21 (inactive); in [4] it was 0.802 (inactive); in assay [5] it was 0.634 (inactive).
Take `COC(=O)C(CC#Cc1ccc2c(c1)[C@]1(C(=O)N2)[C@H](c2ccc(OCCO)cc2)N2[C@H](c3ccccc3)[C@H](c3ccccc3)OC(=O)[C@H]2[C@@H]1C(=O)N1CCCCCCC1)C(=O)OC`: the composite z-score was 1.33 in assay [1]; 2.97 in assay [6]; 1.88 in assay [7]; 2.01 in [8]; 1.9 in [9]; 0.582 in assay [10]. The z-score in assay [2] was -1.99 (inactive); in assay [3], -1.14 (inactive); in assay [4] it was 0.622 (inactive); in [5] it was -0.159 (inactive).
Take `O=C1OCCC=C[C@H]2OC34C=CCN(c5ccc6ccccc6c5)C(=O)[C@H]3N(CCO)C(=O)[C@@H]4C12` (stereo not given in full): the composite z-score in [1] is -0.457; in assay [6] it was -0.906; in [7], -0.753; in assay [8] it was -1.41; in [9], -0.669; in assay [10], 0.116. Moreover, the z-score in assay [2] was 0.291 (inactive); in assay [3] it was -0.663 (inactive); in assay [4] it was -0.887 (inactive); in assay [5], 0.463 (inactive).
Take `CC(C)c1nc2cc(Br)ccc2c(=O)o1`: the composite z-score in assay [1] was 0.432; in assay [6], 0.632; in [7] it was -0.0736; in assay [8], 0.0358; in assay [9], 0.244; in assay [10], 0.116. Besides, the z-score in assay [2] is -0.232 (inactive); in assay [3], -0.523 (inactive); in assay [4], -0.348 (inactive); in [5] it was -0.524 (inactive).
On to `COc1ccc([Si](C)(C)[C@H]2[C@H](CC(=O)N3Cc4ccccc4C[C@H]3CO)O[C@@]3(C(=O)N(c4ccccc4)c4ccccc43)[C@@H]2C)cc1`, for which the composite z-score in assay [1] stood at 0.479; in [6] it was 0.968; in assay [7], 0.0342; in [8], 1.57; in assay [9], 0.862; in assay [10], 2.04. Also, the z-score is -5.64 (inactive) in [2], 0.449 (inactive) in assay [3], 3.6 (inactive) in [4] and -1.16 (inactive) in [5].
`COC(=O)[C@@]1(Cc2ccc(F)cc2)[C@H]2c3cc(C(=O)N4CCCC4)n(Cc4cc(F)cc5c4OCOC5)c3C[C@H]2CN1C(=O)c1ccccc1`: the composite z-score was 0.547 in assay [1]; 1.57 in [6]; 0.328 in [7]; -0.659 in assay [8]; -0.212 in assay [9]; 0.229 in assay [10]. Moreover, the z-score is -3.39 (inactive) in assay [2], 0.403 (inactive) in assay [3], -0.372 (inactive) in [4] and 0.755 (inactive) in [5].
Take `COc1ccc(C(O)C2C=CC3C(=O)N(c4ccccc4)C(=O)C3N2Nc2ccc([N+](=O)[O-])cc2)c2ccccc12` (stereo not given): the composite z-score in assay [1] was 0.328; in assay [6], 1.86; in assay [7], 0.12; in assay [8], 0.771; in assay [9], 0.163; in assay [10], 0.0892. In addition, the z-score in assay [2] was -0.8 (inactive); in [3] it was -0.557 (inactive); in assay [4], -0.228 (inactive); in assay [5], -0.838 (inactive).
Turning to `CCOC(=O)C[C@H]1[C@H](OC(=O)c2ccccc2-c2ccccc2)[C@@H](NC(=O)C2CCCCC2)c2cc(OCCCO)ccc2N1C(=O)c1ccc2ccccc2n1`, the composite z-score in assay [1] came to 0.243; in [6] it was 0.155; in assay [7], 0.222; in assay [8], 0.237; in assay [9], 0.133; in [10], 0.897. In addition, the z-score is -0.911 (inactive) in [2], 0.507 (inactive) in assay [3], 4.83 (inactive) in assay [4] and 1.51 (inactive) in assay [5].
On to `COCCCNC(=O)[C@@]1(CCC(=O)OC(C)(C)C)COC(c2ccc(OCCCO)cc2)=N1`, for which the composite z-score in [1] was 0.23; in assay [6] it was 0.905; in [7], 0.204; in assay [8], 0.589; in assay [9] it was 1.4; in assay [10] it was -0.98. The z-score in assay [2] was -1.7 (inactive); in [3] it was -0.126 (inactive); in assay [4] it was 0.195 (inactive); in [5] it was 0.706 (inactive).
In the case of `CCCCCC1=C2CNC(CC(C)C)(C(=O)OC)C=C2C(C)C1=O` (stereo not given), the composite z-score in assay [1] was -0.025; in assay [6], 0.428; in [7], 0.0668; in assay [8], -0.276; in assay [9], -0.207; in assay [10], -0.242. The z-score in [2] was -0.575 (inactive); in assay [3], 0.661 (inactive); in [4], 0.0041 (inactive); in [5], 0.728 (inactive).
As to `Cc1ccc(S[C@]2(C(=O)NC(C)C)CC(=O)N(C3CCCCC3)[C@@H]2c2ccc(CO)cc2I)cc1`, the composite z-score in [1] is 0.0335; in assay [6], 1.46; in assay [7], -0.0589; in assay [8] it was 1.21; in assay [9], 2.76; in assay [10], 1.95. Further, the z-score in assay [2] was -3.94 (inactive); in [3] it was -1.17 (inactive); in [4], -0.608 (inactive); in [5], 0.74 (inactive).
Regarding `[N-]=[N+]=Nc1ccccc1C[C@@]1(C(=O)NCC(O)CO)N=C(c2ccc(OCCCO)cc2)O[C@@H]1c1ccccc1` (stereo not given in full), the composite z-score in assay [1] is 0.674; in assay [6], 1.45; in assay [7] it was 0.0047; in assay [8], 0.744; in assay [9], 0.944; in [10], -0.538. Moreover, the z-score in assay [2] is -3.5 (inactive); in assay [3] it was 0.557 (inactive); in assay [4] it was -0.16 (inactive); in [5] it was -0.57 (inactive).
On to `CC1CC/C=C\[C@H]2OC34C=CCN(c5ccc(Cl)cc5)C(=O)[C@H]3N(CCCCCCO)C(=O)[C@]4(C)C2C(=O)O1` (stereo not given in full), for which the composite z-score was -0.765 in assay [1]; -0.963 in assay [6]; -0.239 in assay [7]; -2.03 in assay [8]; -1.7 in [9]; -0.12 in assay [10]. Besides, the z-score is 0.641 (inactive) in [2], 0.306 (inactive) in assay [3], 1 (inactive) in assay [4] and -0.446 (inactive) in [5].
As to `CC1CC/C=C\[C@H]2OC34C=CCN(Cc5ccccc5)C(=O)[C@H]3N(CCCCCCO)C(=O)[C@@H]4C2C(=O)O1` (stereo not given in full), the composite z-score in assay [1] is -0.523; in [6] it was -0.871; in assay [7] it was -0.206; in assay [8] it was 1.4; in [9], -0.549; in assay [10] it was 0.06. Also, the z-score was -0.649 (inactive) in assay [2], 2.79 (inactive) in assay [3], 0.329 (inactive) in assay [4] and 0.138 (inactive) in assay [5].
